In PubChem BioAssay (Tox21):
Records with an inconclusive call do not appear. Calls of active or inactive are those of the source. Calls follow the shape of the dose curve; as a rule, active = well fitted cell-killing curve with a large enough effect in the repeat runs; inconclusive = weak or mixed curves, or effect the other way; inactive = no such curve, though single readings can be large or run the other way.

assay: qHTS assay to identify small molecule antagonists of the sonic hedgehog signaling (Shh) pathway - cell viability counter screen (AID 1259367); details: NIH/3T3 Gli1-Luc viability, CellTiter-Fluor, 24 h; series mostly up to 92.4 µM; viability change, negative = cytotoxic: at the top concentration; also: nearly all actives have a fitted effect of over 55% in size
Source text: National Center for Advancing Translational Sciences [NCATS]
NIH Chemical Genomics Center [NCGC]
U.S. Environmental Protection Agency [EPA]
National Institutes of Environmental Health Sciences [NIEHS]
National Toxicology Program [NTP]
U.S. Food and Drug Administration [FDA]
The sonic hedgehog (Shh) pathway is essential for normal embryonic development. Dysregulation of the Shh pathway can cause severe developmental defects in organs. Therefore chemicals that interfere with the pathway are potential developmental toxicants. A cell line designated 3T3Gli1-Luc (DMB/OARSA/CFSAN/FDA, Laurel, MD), a NIH/3T3 derived clone containing stably integrated Gli1-Luc reporter is used to detect chemical interference of the Shh pathway, by changes in the expression of the firefly Luc gene under the control of the Gli1 transcriptional response element. This cell line was used to screen Tox21 libraries for identifying and prioritizing the potential developmental toxicants that interfere Shh pathway. Conditioned medium-stimulated mode was used to screen for chemicals inhibiting Shh signaling. The cytotoxicity of the compounds was tested in parallel by measuring the cell viability using CellTiter-Fluor assay system (Promega, Madison, WI) in the same wells.
Tox21 Assay Protocol Summary:
3T3 Gli1-Luc cells were dispensed at 2,000 per well in 5uL of culture medium into white solid bottom 1536-well plates (Greiner Bio-One, Monroe, NC) using a Multidrop Combi (Thermo Scientific, Waltham, MA) dispenser. The assay plates were incubated at 37 C and 5% CO2 for 4hr, and then 23nL of compounds dissolved in DMSO and positive control were transferred using a Pintool station (Wako, San Diego, CA). The compound transfer was followed by the addition of 1ul conditioned medium or assay buffer using two separate tips of Flying Reagent Dispenser (FRD, Aurora Discovery, San Diego, CA). The assay plates were incubated at 37C and 5% CO2 for 24hr. For viability read, after 23hr of compound treatment, 1uL of CellTiter-Fluor reagent (Promega Corporation, Madison, WI) was added to each well of the assay plates using Flying Reagent Dispenser (FRD, Aurora Discovery, San Diego, CA) and incubated the assay plates at 37C for 1hr. The fluorescence signal was quantified using a ViewLux plate reader (Perkin Elmer, Shelton, CT).
% is scaled to controls: 0 for no effect and ±100 for the full control effect; potency is read from the fitted curve at half-maximal effect.

Structure (SMILES) | viability change, negative = cytotoxic | Potency
CCCCC(=O)Cl | -1.17% (inactive) | 
C[N+](=O)[O-] | 0.0591% (inactive) | 
Nc1cc2c3c(c1)C(c1ccccc1)=N[C@@H](NC(=O)c1cccnc1)C(=O)N3CC2 | -15.7% (inactive) | 
[Cl][Sn]([Cl])([Cl])[Cl] | 9.71% (inactive) | 
CN/C(=N\[N+](=O)[O-])NCC1CCOC1 (stereo not given) | 0.0494% (inactive) | 
CCCCc1ccc(O)cc1 | 4.44% (inactive) | 
CCOC(=O)N(C)C(=O)CSP(=S)(OCC)OCC | -1.3% (inactive) | 
CCOP(=S)(OCC)SCSP(=S)(OCC)OCC | 4.74% (inactive) | 
CCOC(=O)CP(=O)(OCC)OCC | -1.3% (inactive) | 
Clc1cccc(N2CCNCC2)c1 | -7.65% [at 42.5 µM] (inactive) | 
Cc1ncc2n1-c1ccc(Cl)cc1C(c1ccccc1F)=NC2 | -10.7% [at 42.5 µM] (inactive) | 
NC1=NC(=O)C(c2ccccc2)O1 (stereo not given) | 4.18% [at 42.5 µM] (inactive) | 
CNC(=O)Oc1cccc(C(C)C)c1 | 1.44% (inactive) | 
ClC(Cl)C(Cl)Cl | 11.6% (inactive) | 
O=C(CCCN1CCC(n2c(=O)[nH]c3ccccc32)CC1)c1ccc(F)cc1 | 0.137% [at 42.5 µM] (inactive) | 
N#CCBr | 0.626% (inactive) | 
CNC(=O)Oc1c(C(C)(C)C)cc(C)cc1C(C)(C)C | -2.43% (inactive) | 
CCS(=O)(=O)C(C)(C)S(=O)(=O)CC | 3.52% [at 42.5 µM] (inactive) | 
COC(=O)COc1ccc(Cl)cc1Cl | -2.59% (inactive) | 
CC(C)(C)C(=O)C(Oc1ccc(Cl)cc1)n1cncn1 (stereo not given) | 0.687% (inactive) | 

Structure (SMILES) | viability change, negative = cytotoxic | Potency
Cc1nnc2n1-c1sc(CCC(=O)N3CCOCC3)cc1C(c1ccccc1Cl)=NC2 | -8.06% [at 42.5 µM] (inactive) | 
CC(N)=S | 3.86% (inactive) | 
CNC(=O)Oc1ccc(N(C)C)c(C)c1 | -7.99% (inactive) | 
CC(=O)Nc1cc([As](=O)(O)O)ccc1O | -5.25% [at 42.5 µM] (inactive) | 
CCc1cc2c(s1)-n1c(C)nnc1CN=C2c1ccccc1Cl | -22.2% [at 42.5 µM] (inactive) | 
CCCSC(=O)N(CCC)CCC | -0.888% (inactive) | 
O=C1OC(c2ccc(O)c(S(=O)(=O)O)c2)(c2ccc(O)c(S(=O)(=O)O)c2)c2c(Br)c(Br)c(Br)c(Br)c21 | -9.58% [at 42.5 µM] (inactive) | 
O=[N+]([O-])c1ccc2c3c(cccc13)CC2 | -11.4% (inactive) | 
N#CC(O)c1ccccc1 (stereo not given) | 10.5% (inactive) | 
COc1cc(C[C@@H](C)N)c(OC)cc1C | -13.8% (inactive) | 
O=C1OC(CCN2CCCCC2)OC1(c1ccccc1)c1ccccc1 (stereo not given) | 2.61% [at 42.5 µM] (inactive) | 
CC(C)COP(=O)(OCC(C)C)OCC(C)C | 2.17% (inactive) | 
CCOP(=S)(OCC)Oc1nc(Cl)n(C(C)C)n1 | -1.52% (inactive) | 
CC1CN1P(=O)(N1CC1C)N1CC1C (stereo not given) | 1.91% (inactive) | 
OCCBr | 2.3% (inactive) | 
COc1cccc2c1cc([N+](=O)[O-])c1c(C(=O)O)cc3c(c12)OCO3 |  | 12.2 µM (active)
CCOP(=O)(N=C1SCCS1)OCC | 3.05% (inactive) | 
N#Cc1ccncc1 | 5.54% (inactive) | 
ClCCOCOCCCl | -2.72% (inactive) | 
CC(C)NCC(O)c1ccc(N)c(C#N)c1 (stereo not given) | -0.887% [at 42.5 µM] (inactive) | 
